# From PubChem BioAssay
# Rows were chosen to be rich in hits. Some 8.7% of all compounds tested hit in one or more screens of this group.
# AMA1-RON2 inh: qHTS for Inhibitors of AMA1-RON; Towards Development of Antimalarial Drug Lead: Primary Screen; Plasmodium falciparum AMA1 (3D7) - RON2 peptide interaction; AlphaScreen AMA1-biotinylated RON2 peptide binding; Potency, µM (highest dose often 58.2 µM), without a hit: at the highest dose activity change, negative = inhibition, hits mostly inhibitors; hit rate 0.2% among 360,000; AID 720542, 2013;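 further: 0% = vehicle wells and -100% = peptide control; nearly all actives have a fitted effect of over 45% in size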
#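 AMA1 (3D7) with his tag at 25 nM final met compounds first, then biotinylated RON2 peptide at 25 nM; detection used donor plus acceptor beads, 10 µg/mL apiece, read by AlphaScreen after 30 min at room temperature.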
# Vaccinia mCherry: qHTS for Stage-Specific Inhibitors of Vaccinia Orthopoxvirus: mCherry Reporter Primary qHTS. Vaccinia virus mCherry reporter infection, fluorescence. Potency, µM (doses to about 36.5 µM), without a hit: at the top dose activity change, negative = inhibition, actives largely listed as inhibitors. hit rate 0.63% among 310,000; calls by dose curve; tested in A549 cells; further: nearly all actives have a fitted effect of over 35% in size
# Pf growth 48h: Primary qHTS for delayed death inhibitors of the malarial parasite plastid, 48 hour incubation; P. falciparum luciferase growth in erythrocytes, 48 h; Potency, µM (top dose mostly 28.7 µM), inactives show at the top dose activity change, negative = inhibition, hits mostly inhibitors; hit rate 5.9% among 310,000; AID 504832, 2011
#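 A one-generation exposure of luciferase-tagged malaria parasites in RPMI 1640/Albumax erythrocyte culture, 37 C and 5% CO2. Inhibition is inferred from decreased luminescence after adding detection reagent.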
# Vaccinia Venus: qHTS for Stage-Specific Inhibitors of Vaccinia Orthopoxvirus: Venus Reporter Primary qHTS. Vaccinia virus Venus reporter expression, fluorescence. AID 720580, 2013. hit rate 0.46% among 330,000. Potency, µM (titrated, usually from 36.5 µM), without a hit: top-dose activity change, negative = inhibition, actives largely listed as inhibitors; calls by dose curve; tested in A549 cells; further: nearly all actives have a fitted effect of over 30% in size
# Pf growth 96h: Primary qHTS for delayed death inhibitors of the malarial parasite plastid, 96 hour incubation | AID 504834, 2011 | hit rate 6.9% among 320,000 | P. falciparum luciferase reporter growth, 96 h | Potency, µM (doses to about 28.7 µM), for the others: at the top dose activity change, negative = inhibition, actives largely listed as inhibitors
#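 96 h incubation, 37 C, 5% CO2, of luciferase-reporter P. falciparum-infected RBCs (2% hematocrit, 0.05% parasitemia final) with test compounds; endpoint luminescence.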
# Active calls of the source: *; i = inactive; ? = inconclusive; . = no result given; [ ] = dose if it differs, or a comment. Unless noted, the call rests on the fitted dose curve; in most records, active means well fitted curve in the direction sought with a large enough effect; inconclusive means small, poorly fitted or top-dose-only effect, or another doubt; inactive means no such curve, though single readings can be large; an effect the other way counts as inactive or inconclusive. Unless noted, on the % scale 0 is the no-effect control and ±100 the full control effect; potency means the concentration at half of the fitted maximal effect.
SMILES,AMA1-RON2 inh,Vaccinia mCherry,Pf growth 48h,Vaccinia Venus,Pf growth 96h
Cn1nc(C(=O)Nc2cccc(S(=O)(=O)N3CCCCC3)c2)c2ccccc2c1=O,-14%,-24%,?,-22%,9.3µM*
COc1cc2c(cc1OC)C(C)N(C(=O)c1cccc([N+](=O)[O-])c1)CC2 (centres undefined),-12%,-12%,-8%,-17%,0.52µM*
Cc1ccnc(NC(=O)c2cccc(NC(=O)CC3SC(N4CCCCC4)=NC3=O)c2)c1 (centres undefined),-1%,.,?,.,8.3µM*
COC(=O)c1cc(NC(=O)CC2SC(=Nc3ccccc3)N(CCc3c[nH]c4ccccc34)C2=O)cc(C(=O)OC)c1 (centres undefined),-7%,-13%,13µM*,?,1.7µM*
Cn1c2ccccc2c2c(C(=O)N3CCN(c4cccc(Cl)c4)CC3)cn(C3CCCCC3)c(=O)c21,.,-18%,.,-18%,.
CC(=O)Nc1ccc(S(=O)(=O)NCc2ccc3c(c2)CCN3C(C)=O)cc1,.,-4%,.,4%,.
Cc1cc(C)c2c(n1)sc1c(=O)n(-c3cc(Cl)ccc3C)nnc12,.,?,.,-27%,.
O=C(CO/N=C/c1ccccc1)N1c2ccccc2Oc2ccccc21,0%,2%,12µM*,-1%,?
Cc1cc(-n2c(C)cc(C(=O)CN3C(=O)NC4(CCCCCC4)C3=O)c2C)no1,-4%,-28%,12µM*,-22%,-15%
COc1ccc2nc(C)cc(Nc3ccc(N4CCOCC4)cc3)c2c1,-15%,-2%,2.9µM*,-26%,3%
CCCN(CCC)CCNC(=O)Cn1ncc2c([nH]c3ccc(C)cc32)c1=O,.,-14%,.,-13%,.
CC(=O)c1ccc(NC(=O)C2CCCN(c3ncnc4c3nc3n4CCCCC3)C2)cc1 (centres undefined),-3%,i,?,-11%,6.6µM*
COc1cc(S(=O)(=O)NCc2ccccc2Cl)ccc1-n1cnnn1,-2%,-11%,-12%,-5%,271%
CCc1cc2c(cc3c(=O)n(CC(=O)NC4CCC(C)CC4)ncn32)s1 (centres undefined),.,-12%,.,-9%,.
COc1cc2c3nnc(-c4ccccc4)c-3cn(Cc3ccccc3F)c2cc1OC,-12%,-15%,?,-21%,?
Cc1ccsc1C1Cc2c(C(=O)NCc3cccnc3)c(=O)cc(C)n2-c2ccccc2S1 (centres undefined),.,-2%,.,12%,.
Cc1cc(C)c2nc(SCc3ccc([N+](=O)[O-])cc3)nc(C)c2c1,-7%,.,-23%,.,13µM*
Cn1c2ccccc2c(=O)c2cc(C#Cc3ccccn3)ccc21,49%,24%,144%,-6%,?
CN(C)CCCNC(=O)c1ccc(-c2cc(O)c3ncccc3c2)cc1,.,.,10µM*,.,6.6µM*
CC(C)(C)c1ccc(C(=O)NC2(C(F)(F)F)NC(=O)N(CCc3ccccc3)C2=O)cc1 (centres undefined),.,-25%,.,-17%,.
Cc1cccc(C)c1OCc1cc(=O)n2ccsc2n1,.,-11%,.,-11%,.
COC(=O)c1cccc(C23CC4(C2)[C@H](CN(Cc2ccc(-c5ccccc5)cc2)[C@@H]4c2ccccc2)C3c2ccc(Cl)nc2)c1 (some centres undefined),4%,-14%,?,-16%,?
Cc1ccc2[nH]c3c(c2c1)CN(C(=O)CN1c2ccc(F)cc2CCC1C)CC3 (centres undefined),-23%,.,12µM*,.,13µM*
CCOc1c(Br)cc(/C=N\NC(=O)c2ccccc2)cc1OC,-5%,i,5.2µM*,2%,8.3µM*
COc1ccc(N2CCN(C(=O)COC(=O)c3cc(S(=O)(=O)N(C)C)ccc3N3CCCC3)CC2)cc1,-10%,-19%,10µM*,-13%,?
SMILES,AMA1-RON2 inh,Vaccinia mCherry,Pf growth 48h,Vaccinia Venus,Pf growth 96h
CNS(=O)(=O)c1cnccc1N1CCN(c2cccc(Cl)c2)CC1,-8%,.,?,-25%,?
O=C(CCl)N1CCN(S(=O)(=O)c2ccc3c(c2)OCCCO3)CC1,-6%,.,?,.,?
COc1ccc(-c2c(-c3ccccc3OC)sc3ccccc23)cc1C=O,-1%,-4%,?,-17%,?
CC(=Nc1ccccc1)C1=C(O)CC(C)(C)CC1=O,12%,0%,14%,3%,?
O=C(Nc1nc2ccccc2[nH]1)c1cccc([N+](=O)[O-])c1,104%,i,0%,-18%,8%
C=CCSc1ncccc1C(=O)NCCc1ccccc1,5%,-12%,29%,-8%,7%
O=C(CNC(=O)c1ccccc1)N/N=C/c1ccc([N+](=O)[O-])s1,5%,10µM*,?,10µM*,4.1µM*
CN(C)S(=O)(=O)c1cccc(C(=O)OCC(=O)Nc2sccc2C(N)=O)c1,-5%,-29%,1.9µM*,-24%,3.7µM*
CCn1cc(/C=C/C(=O)Nc2ccc(C)cc2Br)cn1,-20%,-17%,150%,-6%,127%
CCOc1cccc(OCCn2cnc3ccccc3c2=O)c1,-10%,-5%,68%,-4%,10µM*
CCOC(=O)c1cc(-c2csc(Nc3ccccc3Cl)n2)on1,-17%,-15%,3%,-10%,40%
COc1cc2cc(CN(Cc3nnnn3C3CCCC3)C3CCCC3)c(=O)[nH]c2cc1OC,.,.,6%,.,-32%
CCOC(=O)C1=C(O)CSC1=Nc1ccc(Cl)cc1,17%,.,10µM*,.,10µM*
COc1ccc(/C=C/C(=O)c2c(C)cc(C)[nH]c2=O)c2ccccc12,-6%,8.9µM*,?,?,?
